Measurements taken from PubChem BioAssay (NCATS).
Records with an inconclusive call do not appear. The source made the active and inactive calls. Calls follow the shape of the dose curve; as a rule, active = well fitted curve in the direction sought with a large enough effect; inconclusive = small, poorly fitted or top-dose-only effect, or another doubt; inactive = no such curve, though single readings can be large; an effect the other way counts as inactive or inconclusive.

Assays:
[1] = qHTS of pediatric cancer cell lines to identify multiple opportunities for drug repurposing: Primary screen for Rh18 cells (AID 1347102); also: % is scaled to controls: 0 for no effect and ±100 for the full control effect; nearly all actives have a fitted effect of over 65% in size
How it was run: (§1)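 Viability after 48 h compound treatment at 37C, 500-1,000 cells/well, read as ATP luminescence with CellTiter-Glo. Primary screens used 11-point (MIPE, 0.78 nM-46 µM) or 8-point (NPC, 0.59 nM-46 µM) final concentrations; follow-up screens used 11-point dilutions.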

[2] = qHTS of pediatric cancer cell lines to identify multiple opportunities for drug repurposing: Primary screen for OHS-50 cells (AID 1347103);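 also: plate controls were DMSO neutral control for no effect and bortezomib positive control for full effect; nearly all actives have a fitted effect of over 40% in size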
How it was run: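 Cells (500-1,000/well) rested 5 h, then received compounds for 48 h; metabolically active cells were measured by CellTiter-Glo luminescence. Final concentrations spanned up to 46 µM (MIPE, 11-point) or 0.59 nM-46 µM (NPC, 8-point) in primary screens, 11-point in follow-ups.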

[3] = qHTS of pediatric cancer cell lines to identify multiple opportunities for drug repurposing: Primary screen for RD cells (AID 1347104);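 also: plate controls were DMSO for no effect and bortezomib for full effect; nearly all actives have a fitted effect of over 55% in size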
How it was run: (§2)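 Viability was measured as metabolically active cells after 48 hours of treatment, read by CellTiter-Glo luminescence. Compounds were tested at multiple final concentrations, giving concentration-response curves.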

[4] = qHTS of pediatric cancer cell lines to identify multiple opportunities for drug repurposing: Primary screen for MG 63 (6-TG R) cells (AID 1347105); also: % is scaled to controls: 0 for no effect and ±100 for the full control effect; nearly all actives have a fitted effect of over 50% in size
How it was run: as §2

[5] = qHTS of pediatric cancer cell lines to identify multiple opportunities for drug repurposing: Primary screen for control Hh wild type fibroblast cells (AID 1347106);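 also: series mostly up to about 46 µM; % is scaled to controls: 0 for no effect and ±100 for the full control effect; a drop in luminescence marks cytotoxicity and a rise apparent proliferation; nearly all actives have a fitted effect of over 55% in size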
How it was run: as §1

[6] = qHTS of pediatric cancer cell lines to identify multiple opportunities for drug repurposing: Primary screen for Rh30 cells (AID 1347107); also: series mostly up to about 46 µM; % is scaled to controls: 0 for no effect and ±100 for the full control effect; nearly all actives have a fitted effect of over 75% in size
How it was run: as §1

[7] = qHTS of pediatric cancer cell lines to identify multiple opportunities for drug repurposing: Primary screen for Rh41 cells (AID 1347108);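 also: series mostly up to about 46 µM; luminescence drop marks cytotoxic hits; nearly all actives have a fitted effect of over 70% in size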
How it was run: as §2

COc1ccc2c(c1)C(=O)N(CCc1ccc(S(=O)(=O)NC(=O)NC3CCCCC3)cc1)C(=O)C2(C)C
inactive: Potency [1] | Potency [2] | Potency [3] | Potency [4] | outcome [5] | outcome [6] | Potency [7]

Nc1ccc(S(=O)(=O)Nc2nccs2)cc1
inactive: Potency [1] | Potency [2] | Potency [3] | Potency [4] | outcome [5] | outcome [6] | Potency [7]

CCN(CC)C(C)CN1c2ccccc2Sc2ccccc21 (configuration not stated)
inactive: Potency [1] | Potency [2] | Potency [3] | Potency [4] | outcome [5] | outcome [6] | Potency [7]

NC(=O)N/N=C/c1ccc([N+](=O)[O-])o1
inactive: Potency [1] | Potency [2] | Potency [3] | Potency [4] | outcome [5] | outcome [6] | Potency [7]

CCOC(=O)[C@H](CCc1ccccc1)N[C@@H](C)C(=O)N1C(=O)N(C)C[C@H]1C(=O)O
inactive: Potency [1] | Potency [2] | Potency [3] | Potency [4] | outcome [5] | outcome [6] | Potency [7]

CCCCCCCCCCCCOS(=O)(=O)O
inactive: Potency [1] | Potency [2] | Potency [3] | Potency [4] | outcome [5] | outcome [6] | Potency [7]

CCOC(CN1CCN(CC(C)C(=O)c2ccccc2)CC1)c1ccccc1 (configuration not stated)
inactive: Potency [1] | Potency [2] | Potency [3] | Potency [4] | outcome [5] | outcome [6] | Potency [7]

CC1=C(CC(=O)O)c2cc(F)ccc2/C1=C\c1ccc(S(C)=O)cc1 (configuration not stated)
inactive: Potency [1] | Potency [2] | Potency [3] | Potency [4] | outcome [5] | outcome [6] | Potency [7]

Cc1cccc(Nc2cc(Cl)nc(SCC(=O)O)n2)c1C
inactive: Potency [1] | Potency [2] | Potency [3] | Potency [4] | outcome [5] | outcome [6] | Potency [7]

C[C@]12C[C@H](O)[C@H]3[C@@H](CCC4=CC(=O)CC[C@@]43C)[C@@H]1CC[C@@H]2C(=O)CO
inactive: Potency [1] | Potency [2] | Potency [3] | Potency [4] | outcome [5] | outcome [6] | Potency [7]

NCCNCCNCCN
inactive: Potency [1] | Potency [2] | Potency [3] | Potency [4] | outcome [5] | outcome [6] | Potency [7]

NCC(=O)CCC(=O)O
inactive: Potency [1] | Potency [2] | Potency [3] | Potency [4] | outcome [5] | outcome [6] | Potency [7]

Oc1cccc(O)c1
inactive: Potency [1] | Potency [2] | Potency [3] | Potency [4] | outcome [5] | outcome [6] | Potency [7]

CCN(CC)C(=O)Nc1ccc(OCC(O)CNC(C)(C)C)c(C(C)=O)c1 (configuration not stated)
inactive: Potency [1] | Potency [2] | Potency [3] | Potency [4] | outcome [5] | outcome [6] | Potency [7]

OCC(O)CN1CCN(c2ccccc2)CC1 (configuration not stated)
inactive: Potency [1] | Potency [2] | Potency [3] | Potency [4] | outcome [5] | outcome [6] | Potency [7]

CC(C)(C)C(=O)NCCCC(=O)O
inactive: Potency [1] | Potency [2] | Potency [3] | Potency [4] | outcome [5] | outcome [6] | Potency [7]

O=C1c2c(O)cccc2Cc2cccc(O)c21
inactive: Potency [1] | Potency [2] | Potency [3] | Potency [4] | outcome [5] | outcome [6] | Potency [7]

CC/C=C(\C(=O)N[C@@H]1C(=O)N2C(C(=O)OCOC(=O)C(C)(C)C)=C(COC(N)=O)CS[C@H]12)c1csc(N)n1
inactive: Potency [1] | Potency [2] | Potency [3] | Potency [4] | outcome [5] | outcome [6] | Potency [7]

CCCCCCCCCCCCCCCCCCOCC(O)CO (configuration not stated)
inactive: Potency [1] | Potency [2] | Potency [3] | Potency [4] | outcome [5] | outcome [6] | Potency [7]

[O-][n+]1cccc(CO)c1
inactive: Potency [1] | Potency [2] | Potency [3] | Potency [4] | outcome [5] | outcome [6] | Potency [7]

CC(COc1ccccc1)NC(C)C(O)c1ccc(O)cc1 (configuration not stated)
inactive: Potency [1] | Potency [2] | Potency [3] | Potency [4] | outcome [5] | outcome [6] | Potency [7]

Cc1c(Cl)cccc1Nc1ccccc1C(=O)O
inactive: Potency [1] | Potency [2] | Potency [3] | Potency [4] | outcome [5] | outcome [6] | Potency [7]

Cc1ncc(COP(=O)(O)O)c(C=O)c1O
inactive: Potency [1] | Potency [2] | Potency [3] | Potency [4] | outcome [5] | outcome [6] | Potency [7]

C[C@H](NC(CCc1ccccc1)C(=O)O)C(=O)N1CCC[C@H]1C(=O)O (some centres not stated)
inactive: Potency [1] | Potency [2] | Potency [3] | Potency [4] | outcome [5] | outcome [6] | Potency [7]

N[C@@H](CSSC[C@H](N)C(=O)O)C(=O)O
inactive: activity change, negative = cytotoxic [1] 0.304% [at 0.597 µM] | activity change, negative = cytotoxic [2] 6.93% [at 0.73 µM] | activity change, negative = cytotoxic [3] 5.61% [at 0.597 µM] | activity change, negative = cytotoxic [4] 0.733% [at 0.597 µM] | activity change, negative = cytotoxic [5] 21.8% [at 0.597 µM] | activity change, negative = cytotoxic [6] 12% [at 0.597 µM] | activity change, negative = cytotoxic [7] 8.25% [at 0.597 µM]

CCCCC(CC)COC(=O)c1ccccc1O (configuration not stated)
inactive: Potency [1] | Potency [2] | Potency [3] | Potency [4] | outcome [5] | outcome [6] | Potency [7]
